# This is part of a sample that, as a whole, favours compounds with a hit. Of some 79,000 tested, about 15% had one in any assay. A number with no mark means an inactive call. Calls of active or inactive are those of the source. No stated cut-off is given here; in the data, active means growth inhibition above about 70%; inactive means the rest.
# Legend:
# [1] = NCI Yeast Anticancer Drug Screen. Data for the wt1 strain (AID 149);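 further: 0% = growth of vehicle-treated wt1 cultures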; details: S. cerevisiae wt1 strain (SPY 50644) growth inhibition, active compounds read high
# Summary of the method: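 Vehicle-normalised growth inhibition; strain wt1; compound exposure.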
# [2] = NCI Yeast Anticancer Drug Screen. Data for the mgt1 strain (AID 153); details: S. cerevisiae mgt1 mutant growth inhibition, active compounds read high
# Summary of the method: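 After exposure of the mgt1 yeast mutant to compound, growth was measured and reported as inhibition compared with vehicle controls.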
# [3] = NCI Yeast Anticancer Drug Screen. Data for the rad50 strain (AID 155);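 further: 0% = growth of vehicle-only cultures of the same strain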; details: S. cerevisiae rad50 strain growth inhibition, active compounds read high
# Summary of the method: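 A DNA repair-deficient yeast mutant serves as the test organism; compound-induced growth inhibition is calculated against vehicle-treated cells.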
# [4] = NCI Yeast Anticancer Drug Screen. Data for the mec2-1 strain (AID 157); details: S. cerevisiae mec2-1 strain, active compounds read high
# Summary of the method: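 Test agents were screened against the mec2-1 yeast strain, with defined DNA repair or cell cycle alteration. Growth was scored as inhibition against vehicle-only controls.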
# [5] = NCI Yeast Anticancer Drug Screen. Data for the rad14 strain (AID 159);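 further: 0% = growth of vehicle-treated control cultures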; details: S. cerevisiae rad14 strain growth inhibition, active compounds read high
# Summary of the method: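 Vehicle-treated cultures served as the baseline for growth inhibition of a DNA repair-mutant yeast strain exposed to each compound.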
# [6] = NCI Yeast Anticancer Drug Screen. Data for the sgs1 mgt1 strain (AID 161);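 further: 0% = growth of cultures given vehicle only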; details: S. cerevisiae sgs1 mgt1 strain, active compounds read high
# Summary of the method: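 Mutant yeast exposed to compound; growth scored against vehicle-only wells.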
# [7] = NCI Yeast Anticancer Drug Screen. Data for the CLN2oe strain (AID 163);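 further: 0% = growth of vehicle-only control cultures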; details: S. cerevisiae CLN2oe strain, active compounds read high
# Summary of the method: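 Here, growth inhibition in a cell-cycle-altered yeast strain after compound exposure was quantified against vehicle control growth.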
# [8] = NCI Yeast Anticancer Drug Screen. Data for the cln2 rad14 strain (AID 165);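 further: 0% = growth equal to vehicle treated cultures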; details: S. cerevisiae cln2 rad14 strain, active compounds read high
# Summary of the method: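 Growth of compound-exposed yeast (cln2 rad14 genotype) measured and expressed as inhibition relative to vehicle.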
# [9] = NCI Yeast Anticancer Drug Screen. Data for the bub3 strain (AID 167); details: S. cerevisiae bub3 mutant strain, active compounds read high
# Summary of the method: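 Inhibition values come from growth of compound-treated mutant yeast normalised to vehicle-treated controls.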
# [10] = NCI Yeast Anticancer Drug Screen. Data for the wt2 strain (AID 169);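 further: 0% = growth of vehicle-treated yeast cultures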; details: S. cerevisiae wt2 strain growth inhibition, active compounds read high
# Summary of the method: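 Genetically defined yeast strains from a DNA-repair/cell-cycle panel were used. Compound-exposed yeast growth was measured, and the inhibition was calculated relative to vehicle treatment.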
# [11] = NCI Yeast Anticancer Drug Screen. Data for the mlh1 strain (AID 171);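 further: 0% = growth of vehicle-treated control cultures of the same strain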; details: S. cerevisiae mlh1 strain growth inhibition, active compounds read high
# Summary of the method: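 Here the genetically defined yeast mutant is grown with each compound, and the extent to which its growth falls below that of vehicle-exposed cells is reported.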
# [12] = NCI Yeast Anticancer Drug Screen. Data for the rad18 strain (AID 177); details: S. cerevisiae rad18 mutant growth inhibition, active compounds read high
# Summary of the method: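 Screen uses a yeast strain with a defined lesion in DNA damage repair; compound effect is read as loss of growth compared to untreated vehicle cultures.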
# [13] = NCI Yeast Anticancer Drug Screen. Data for the rad50EPP+ strain (AID 151);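 further: 0% = growth of vehicle-treated control cultures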; details: S. cerevisiae rad50 mutant strain, active compounds read high
# Summary of the method: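 One strain with a rad50 alteration (rad50EPP+) was compound-treated, its growth then compared to that of vehicle controls.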
# [14] = at 5.0 µM (retest, dose inferred, filed as 0.5)
# [15] = at 50.0 µM (retest, dose inferred, filed as 5.0)
compound,measurement,setting,value
c1ccc(C2=NNC3c4ccccc4-c4ccccc4N3C2)cc1 (stereo not given),growth inhibition,[1]; at 1.2 µM,-4%
same,growth inhibition,[1]; at 3.7 µM,-5%
same,growth inhibition,[1]; at 11.0 µM,-3%
same,growth inhibition,[1]; at 33.0 µM,0%
same,growth inhibition,[1]; at 100.0 µM,10%
same,growth inhibition,[2]; at 1.2 µM,-1%
same,growth inhibition,[2]; at 3.7 µM,8%
same,growth inhibition,[2]; at 11.0 µM,-4%
same,growth inhibition,[2]; at 33.0 µM,-2%
same,growth inhibition,[2]; at 100.0 µM,47%
same,growth inhibition,[3]; at 1.2 µM,0%
same,growth inhibition,[3]; at 3.7 µM,9%
same,growth inhibition,[3]; [14],16%
same,growth inhibition,[3]; at 11.0 µM,11%
same,growth inhibition,[3]; at 33.0 µM,33%
same,growth inhibition,[3]; [15],67%
same,growth inhibition,[3]; at 50.0 µM,84.9% (active)
same,growth inhibition,[3]; at 100.0 µM,92% (active)
same,growth inhibition,[4]; at 1.2 µM,1%
same,growth inhibition,[4]; at 3.7 µM,2%
same,growth inhibition,[4]; [14],6%
same,growth inhibition,[4]; at 11.0 µM,3%
same,growth inhibition,[4]; at 33.0 µM,5%
same,growth inhibition,[4]; [15],7%
same,growth inhibition,[4]; at 50.0 µM,12.4%
same,growth inhibition,[4]; at 100.0 µM,43%
same,growth inhibition,[5]; at 1.2 µM,-5%
same,growth inhibition,[5]; at 3.7 µM,-11%
same,growth inhibition,[5]; at 11.0 µM,0%
same,growth inhibition,[5]; at 33.0 µM,8%
same,growth inhibition,[5]; at 100.0 µM,26%
same,growth inhibition,[6]; [14],6%
same,growth inhibition,[6]; [15],35%
same,growth inhibition,[6]; at 50.0 µM,1.35%
same,growth inhibition,[7]; at 1.2 µM,0%
same,growth inhibition,[7]; at 3.7 µM,-5%
same,growth inhibition,[7]; at 11.0 µM,-3%
same,growth inhibition,[7]; at 33.0 µM,1%
same,growth inhibition,[7]; at 100.0 µM,8%
same,growth inhibition,[8]; [14],-122%
same,growth inhibition,[8]; [15],38%
same,growth inhibition,[8]; at 50.0 µM,19.5%
same,growth inhibition,[9]; at 1.2 µM,2%
same,growth inhibition,[9]; at 3.7 µM,-14%
same,growth inhibition,[9]; [14],1%
same,growth inhibition,[9]; at 11.0 µM,5%
same,growth inhibition,[9]; at 33.0 µM,11%
same,growth inhibition,[9]; [15],55%
same,growth inhibition,[9]; at 50.0 µM,41%
same,growth inhibition,[9]; at 100.0 µM,42%
same,growth inhibition,[10]; at 1.2 µM,-6%
same,growth inhibition,[10]; at 3.7 µM,-5%
same,growth inhibition,[10]; at 11.0 µM,-6%
same,growth inhibition,[10]; at 33.0 µM,1%
same,growth inhibition,[10]; at 100.0 µM,68%
same,growth inhibition,[11]; at 1.2 µM,-1%
same,growth inhibition,[11]; at 3.7 µM,9%
same,growth inhibition,[11]; at 11.0 µM,2%
same,growth inhibition,[11]; at 33.0 µM,19%
same,growth inhibition,[11]; at 100.0 µM,58%
same,growth inhibition,[12]; at 1.2 µM,0%
same,growth inhibition,[12]; at 3.7 µM,0%
same,growth inhibition,[12]; at 11.0 µM,-2%
same,growth inhibition,[12]; at 33.0 µM,7%
same,growth inhibition,[12]; at 100.0 µM,55%
O=C1C(Br)=CC(Br)(Br)C=C1Br,growth inhibition,[13]; at 1.2 µM,24%
same,growth inhibition,[13]; at 3.7 µM,31%
same,growth inhibition,[13]; at 11.0 µM,70% (active)
same,growth inhibition,[13]; at 33.0 µM,98% (active)
same,growth inhibition,[13]; at 100.0 µM,98% (active)
same,growth inhibition,[2]; at 1.2 µM,9%
same,growth inhibition,[2]; at 3.7 µM,1%
same,growth inhibition,[2]; at 11.0 µM,58%
same,growth inhibition,[2]; at 33.0 µM,98% (active)
same,growth inhibition,[2]; at 100.0 µM,99% (active)
same,growth inhibition,[3]; at 1.2 µM,0%
same,growth inhibition,[3]; at 3.7 µM,-3%
same,growth inhibition,[3]; [14],99% (active)
same,growth inhibition,[3]; at 11.0 µM,30%
same,growth inhibition,[3]; at 33.0 µM,95% (active)
same,growth inhibition,[3]; [15],99% (active)
same,growth inhibition,[3]; at 50.0 µM,90.8% (active)
same,growth inhibition,[3]; at 100.0 µM,98% (active)
same,growth inhibition,[4]; at 1.2 µM,6%
same,growth inhibition,[4]; at 3.7 µM,28%
same,growth inhibition,[4]; [14],100% (active)
same,growth inhibition,[4]; at 11.0 µM,51%
same,growth inhibition,[4]; at 33.0 µM,99% (active)
same,growth inhibition,[4]; [15],97% (active)
same,growth inhibition,[4]; at 50.0 µM,93.5% (active)
same,growth inhibition,[4]; at 100.0 µM,99% (active)
same,growth inhibition,[5]; at 1.2 µM,-32%
same,growth inhibition,[5]; at 3.7 µM,-10%
same,growth inhibition,[5]; at 11.0 µM,28%
same,growth inhibition,[5]; at 33.0 µM,95% (active)
same,growth inhibition,[5]; at 100.0 µM,98% (active)
same,growth inhibition,[6]; [14],-27%
same,growth inhibition,[6]; [15],100% (active)
same,growth inhibition,[6]; at 50.0 µM,93.7% (active)
same,growth inhibition,[7]; at 1.2 µM,24%
same,growth inhibition,[7]; at 3.7 µM,18%
same,growth inhibition,[7]; at 11.0 µM,34%
same,growth inhibition,[7]; at 33.0 µM,98% (active)
same,growth inhibition,[7]; at 100.0 µM,99% (active)
same,growth inhibition,[8]; [14],56%
same,growth inhibition,[8]; [15],100% (active)
same,growth inhibition,[8]; at 50.0 µM,92.5% (active)
same,growth inhibition,[9]; at 1.2 µM,-8%
same,growth inhibition,[9]; at 3.7 µM,-16%
same,growth inhibition,[9]; [14],21%
same,growth inhibition,[9]; at 11.0 µM,7%
same,growth inhibition,[9]; at 33.0 µM,96% (active)
same,growth inhibition,[9]; [15],99% (active)
same,growth inhibition,[9]; at 50.0 µM,92% (active)
same,growth inhibition,[9]; at 100.0 µM,98% (active)
same,growth inhibition,[10]; at 1.2 µM,-9%
same,growth inhibition,[10]; at 3.7 µM,-11%
same,growth inhibition,[10]; at 11.0 µM,51%
same,growth inhibition,[10]; at 33.0 µM,96% (active)
same,growth inhibition,[10]; at 100.0 µM,98% (active)
same,growth inhibition,[11]; at 1.2 µM,-8%
same,growth inhibition,[11]; at 3.7 µM,-10%
same,growth inhibition,[11]; at 11.0 µM,46%
same,growth inhibition,[11]; at 33.0 µM,96% (active)
same,growth inhibition,[11]; at 100.0 µM,98% (active)

# Source: PubChem BioAssay (NCI)
